Screens deposited in PubChem BioAssay by National Center for Advancing Translational Sciences (NCATS).
TDP1 cell CPT: growth inhibition of DT40 Tdp1-/-;hTDP1 cells with camptothecin (screen for TDP1 inhibitors). chicken DT40 Tdp1-/-;hTDP1 cells + 20 nM CPT, ATP luminescence, 48 h. Potency, µM (titrated, usually from 46.2 µM), hits mostly inhibitors. 420,000 tested, 12% active; further: nearly all actives have a fitted effect of over 55% in size
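Cell growth measured by CellTiter-Glo luminescence after a minimum 48 h, 37 C compound exposure with 20 nM CPT in Tdp1-knockout DT40 cells stably expressing hTDP1, seeded 400/well; qHTS titration format.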
TDP1 inh: TDP1 (human) enzyme inhibition. recombinant TDP1, AlphaScreen DNA substrate cleavage. Potency, µM (titrated, usually from 130 µM), actives largely listed as inhibitors. Q9NUW8. AID 485290. 350,000 tested, 0.28% active; further: nearly all actives have a fitted effect of over 40% in size
Target sequence (Q9NUW8 whole entry, looked up): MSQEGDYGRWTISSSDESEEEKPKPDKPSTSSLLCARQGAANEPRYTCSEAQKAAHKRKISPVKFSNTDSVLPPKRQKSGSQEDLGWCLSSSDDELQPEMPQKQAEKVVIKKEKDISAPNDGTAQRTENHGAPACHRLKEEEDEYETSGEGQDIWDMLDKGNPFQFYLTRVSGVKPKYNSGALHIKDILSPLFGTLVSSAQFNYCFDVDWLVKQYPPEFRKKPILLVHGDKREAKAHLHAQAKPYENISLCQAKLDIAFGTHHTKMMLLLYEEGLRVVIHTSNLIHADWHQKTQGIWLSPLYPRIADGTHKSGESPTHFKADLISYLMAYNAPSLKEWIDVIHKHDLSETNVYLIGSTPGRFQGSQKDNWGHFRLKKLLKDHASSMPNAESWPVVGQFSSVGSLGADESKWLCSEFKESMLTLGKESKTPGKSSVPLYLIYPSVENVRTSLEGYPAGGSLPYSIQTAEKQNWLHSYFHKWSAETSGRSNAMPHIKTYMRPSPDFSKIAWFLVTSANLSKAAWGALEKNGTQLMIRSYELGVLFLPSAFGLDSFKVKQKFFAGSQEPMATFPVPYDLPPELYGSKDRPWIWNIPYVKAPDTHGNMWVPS
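Recombinant human Tdp1 (E. coli-expressed, 1 nM final) preincubated with compounds 15 min at room temperature, then 5'-biotin/3'-phosphotyrosine-FITC DNA substrate (15 nM final) added for 5 min. AlphaScreen beads (10 ug/ml final) added 10 min; cleavage lowers signal.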
TGFb inhibitor: inhibitors of TGF-b signaling. HepG2 CAGA-GFP TGF-b/SMAD3 reporter, GFP fluorescence, 18 h; TGF-beta stimulated, 500 pg/mL final. Potency, µM (titrated, usually from 46.1 µM), hits mostly inhibitors. 410,000 tested, 1.2% active. AID 588855; further: nearly all actives have a fitted effect of over 65% in size
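HEPG2 CAGA-GFP, 1000 cells/well; 2 h settle, 37 C; cpd via pin tool; TGF-b 500 pg/mL final; 18 h, 37 C; GFP imaging ex488/em500-530; %Activity normalised to -TGF-b and +DMSO controls; CRC fit, curve class.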
IL1B secr inh: blocks inflammasome-driven IL-1 beta release; THP-1 LPS/ATP IL-1B secretion, AlphaLISA, 16 h; hits give low values; 360,000 tested, 4.7% active; activity change, % at 57.5 µM; in the data active means activity change below about -50%; inconclusive means mostly about -30% to -49%
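THP-1 cells pretreated 1 hr with compounds (up to 57.5 uM final), then stimulated with LPS (250 ng/mL final) plus ATP (1.25 mM final); secreted IL-1B measured by AlphaLISA after 16 hr, decreased signal indicating inhibition.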
TDP1 cell noCPT: qHTS for Inhibitors of human tyrosyl-DNA phosphodiesterase 1 (TDP1): qHTS in cells in absence of CPT. DT40 Tdp1-/- hTDP1 cells, no CPT, ATP luminescence, 48 h. Potency, µM (series often up to 46.2 µM), most hits filed as inhibitors. 420,000 tested, 15% active. AID 686978, 2013; further: nearly all actives have a fitted effect of over 55% in size
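No-CPT arm: Tdp1-/-;hTDP1 DT40 cells (400/well) plus compounds, incubated ≥48 hr at 37 °C. Readout CellTiter-Glo luminescence.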
HepG2 tox: kills HepG2 cells in TGF-b inhibitor counter-screen; Potency, µM (doses to about 46.1 µM), usual class: cytotoxic; HepG2 CAGA-GFP viability, ATP luminescence, 18 h; AID 588856; 410,000 tested, 0.76% active
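HepG2 CAGA-GFP cells (1000/well, DMEM with 1% FBS) received compound, then TGF-beta at 500 pg/mL final, and were incubated 18 hours at 37 degrees C. Viability was read by CellTiter-Glo luminescence. Media-only wells were set as complete cell-killing and DMSO as no toxicity.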
A number is an active result; - = inactive; ? = inconclusive; . = not tested or not shown; [ ] = remark or other dose. In the library only some 19% were active in any assay of this set; here they are far more common. Unless noted, the call rests on the fitted dose curve; in most records, active means well fitted curve in the direction sought with a large enough effect; inconclusive means small, poorly fitted or top-dose-only effect, or another doubt; inactive means no such curve, though single readings can be large; an effect the other way counts as inactive or inconclusive.

SMILES	TDP1 cell CPT	TDP1 inh	TGFb inhibitor	IL1B secr inh	TDP1 cell noCPT	HepG2 tox
CSc1cccc(Nc2nc3c(S(=O)(=O)c4ccccc4)nnn3c3ccc(Cl)cc23)c1	?	-	-	.	?	-
CCCC(=O)NC1=C(Cl)C(=O)c2ccccc2C1=O	0.65µM	.	-	-101	0.65µM	-
COc1cc2c(cc1Cl)/C(=C\CCN(C)C)c1ccccc1S2	18µM	-	?	-103	?	-
Fc1ccc(Nc2nc(Nc3ccc(F)cc3)nc(N3CCOCC3)n2)cc1	?	.	-	.	?	-
Fc1c(F)c(F)c(CSc2nc3ccccc3[nH]2)c(F)c1F	-	-	-	-	-	-
Cc1cc(O)c(C)c(O)c1/C=N/NC(=O)c1cccnc1	?	.	-	-	?	-
COc1ccccc1-n1c(=S)[nH]c2c(sc(=S)n2-c2ccccc2C)c1=O	?	-	-	?	?	-
CC(=O)c1cccc(NC(=O)C(C)OC(=O)CN2C(=O)NC(C)(C)C2=O)c1 (centres undefined)	-	-	-	-	-	-
COc1ccc(-c2ccc3c(N)c(C(=O)NC(C)C)sc3n2)cc1OC	-	-	-	.	16µM	-
COc1ccccc1N1CCN(CC(O)COc2c(OC)cccc2OC)CC1 (centres undefined)	16µM	-	-	-	?	-
CCN(Cc1ccccc1OC)CC1CCCN(CCc2cccc(OC)c2)C1 (centres undefined)	15µM	.	-	?	?	-
Cc1cc(C)c(NC(=O)CSc2ccc(-c3sc(-c4ccccc4)nc3C)nn2)c(C)c1	23.1µM	-	-	.	14.6µM	-
Cc1cc(NC(=O)COc2ccc3oc4ccccc4c3c2)no1	?	-	-	-	20.6µM	-
COCCNC(=O)C1(C)Cc2c(-c3cccc(C(F)(F)F)c3)ccnc2O1 (centres undefined)	9.2µM	.	-	-	9.2µM	-
CC(C)(C)OC(=O)N1CCC(c2c(C(=O)NCCN3CCOCC3)cnn2-c2ccc(F)cc2)CC1	?	-	-	.	?	-
CC(=O)c1cn(CC(=O)Nc2ccc(C)c(C)c2)c2ccccc12	-	-	-	-	?	-
Cc1ccc(C)c(S(=O)(=O)N2CCCC2CNC(=O)C(=O)NCCc2ccco2)c1 (centres undefined)	?	.	-	-	?	-
COc1c(Cl)cc(C(=O)N(Cc2ccc(C)o2)C2CCS(=O)(=O)C2)cc1Cl (centres undefined)	?	-	-	.	23.1µM	-
Cc1cnc(NC(=O)C2CC(=O)N(c3cccc(Cl)c3)C2)s1 (centres undefined)	7.31µM	-	?	-	5.8µM	1.78µM
O=C(NC(=S)Nc1ccccc1Br)c1cccnc1	-	.	-	-	?	-
COc1ccccc1NC(=O)C1CCN(c2ncnc3c2nc2n3CCCCC2)CC1	23µM	-	-	?	18µM	-
Cc1ccc(-c2cnc3c(Nc4cccc(OC(F)(F)C(F)F)c4)nccn23)cc1	23.1µM	.	-	-	16.4µM	-
Cc1nn(-c2ccc(F)cc2)c(Cl)c1C(=O)N(C)CC(=O)Nc1cccc(F)c1	?	-	-	-52	15µM	-
CC(C)(C)NC(=O)COC(=O)c1c2c(nc3ccccc13)CCC2	?	.	-	-	9.2µM	-
C=CCn1nc([N+](=O)[O-])nc1Sc1cccc2cccnc12	5.2µM	-	3.2µM	-99	4.1µM	5.6µM
Cc1onc(-c2ccccc2Cl)c1C(=O)NCCCN1CCOCC1	-	-	-	-	-	-
CCCCc1nn2c(=O)cc(COC(=O)c3cccc(OC)c3)nc2s1	?	-	-	.	-	-
Cc1cc(C(=O)N/N=C/c2ccc(OCc3ccccc3)cc2)c(C)o1	?	-	-	-	16.4µM	-
